Test results published in PubChem BioAssay (NCI).
The panel holds about 83,000 compounds, 20% with a hit somewhere; the sample as a whole holds those more often.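 Single-concentration screen, 48 h exposure, 96-well plates. Endpoint: percent growth. Below 10 = active.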 Activity calls are given as the source filed them.

Columns and labels:
Assay in all cases: NCI-60 one-dose screen, 48 h (100 = growth as untreated, 0 = no growth, -100 = all killed)
Conditions in all cases: 10 µM unless noted
HCT-15 colon = tested on: HCT-15 colon
HT29 colon = tested on: HT29 colon
SNB-75 CNS = tested on: SNB-75 CNS
SNB-19 CNS = tested on: SNB-19 CNS
U251 CNS = tested on: U251 CNS
SK-MEL-5 melanoma = tested on: SK-MEL-5 melanoma
UACC-62 melanoma = tested on: UACC-62 melanoma
LOX IMVI melanoma = tested on: LOX IMVI melanoma
SK-MEL-28 melanoma = tested on: SK-MEL-28 melanoma
PC-3 prostate = tested on: PC-3 prostate

Measured: growth

Cc1cc(Nc2ccc(C)c(Cl)c2)n2nc(C(F)(F)F)nc2n1
inactive: HCT-15 colon 66.9% | HT29 colon 25.5% | SNB-19 CNS 37.4% | SK-MEL-5 melanoma 75.4% | UACC-62 melanoma 66.9% | LOX IMVI melanoma 12.2% | SK-MEL-28 melanoma 82.8%
active: SNB-75 CNS -30.7% | U251 CNS -18.3%

CC(=O)O[C@H]1CC[C@]2(C)[C@H]3CC=C4[C@@H]5CC(C)(C)CC[C@]5(C(=O)NCCNCCNCCN)CC[C@@]4(C)[C@]3(C)CC[C@H]2C1(C)C
inactive: SNB-75 CNS 71% | SNB-19 CNS 92.6% | PC-3 prostate 38.9% | SK-MEL-5 melanoma 90.7% | UACC-62 melanoma 93.9%
active: HCT-15 colon -74.8% | HT29 colon -47.7% | LOX IMVI melanoma -98.9%

CC1SC(c2ccc(N(C)C)cc2)N(NC(=O)C(O)(c2ccccc2)c2ccccc2)C1=O (stereo not drawn)
inactive: HCT-15 colon 83.8% | HT29 colon 93.8% | SNB-75 CNS 96.6% | SNB-19 CNS 110% | U251 CNS 91.4% | SK-MEL-5 melanoma 98.8% | UACC-62 melanoma 79.9% | LOX IMVI melanoma 87.7% | SK-MEL-28 melanoma 111%

O=C(COc1ccc(/C=C2\COc3ccccc3C2=O)cc1)Nc1nccs1
inactive: HCT-15 colon 72.6% | HT29 colon 39.1% | SNB-75 CNS 84.6% | SNB-19 CNS 88.2% | U251 CNS 73% | UACC-62 melanoma 96.4% | LOX IMVI melanoma 63.2% | SK-MEL-28 melanoma 86.5%

Cc1ccc2c(C(C[N+](=O)[O-])c3ccccc3)c(-c3ccccc3)[nH]c2c1 (stereo not drawn)
active: HT29 colon 0.357% [9.5 µM] | SNB-75 CNS -6.93% [9.5 µM]
inactive: HCT-15 colon 18.8% [9.5 µM] | SNB-19 CNS 37.4% [9.5 µM] | U251 CNS 25% [9.5 µM] | SK-MEL-5 melanoma 32.8% [9.5 µM] | UACC-62 melanoma 38% [9.5 µM] | LOX IMVI melanoma 28.5% [9.5 µM] | SK-MEL-28 melanoma 49.3% [9.5 µM]
